Screening data (PubChem BioAssay)
A selection: hits, their analogues and other compounds. The true share with any hit is near 2.3%.
A549 viability: counter-screen for Nrf2 inhibitors: cytotoxicity in A549 cells; 390,000 compounds, 0.16% hits; Potency, µM (titrated, usually from 46 µM), hits mostly inhibitors; A549 ARE-Fluc cells, CellTiter-Fluor viability, 18-24 h
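A549 ARE-Fluc cells in 5% FBS OPTI-MEM, 5000 cells/well, rested 2 h then exposed to compounds in concentration-response for 18-24 h at 37 °C. Viability by CellTiter-Fluor fluorescence (Ex 405/Em 525) after 30 min; luciferase luminescence (BugLite, 15 min, RT) read afterwards.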
Nrf2 inh: Nrf2 pathway inhibition. AID 504444. Potency, µM (doses to about 46 µM), hits mostly inhibitors. A549 ARE-Fluc reporter, luciferase luminescence, 18-24 h. 360,000 compounds, 2.1% hits; note: nearly all actives have a fitted effect of over 60% in size
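In this cell-based qHTS, ARE-driven firefly luciferase in A549 cells reports Nrf2 activity; the luminescent signal after BugLite lysis is the measured value, with a prior CellTiter-Fluor read for cell health.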
Nrf2 ARE act: activators of Nrf2 (ARE) signaling | Potency, µM (series often up to 46.1 µM), usual class: activators | AID 624171 | 410,000 compounds, 0.31% hits | AREc32 ARE-luciferase reporter (MCF7-derived line), luminescence, 24 h; note: nearly all actives have a fitted effect of over 65% in size
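Nrf2 activation is followed as ARE-luciferase induction in the AREc32 line after one day of compound treatment; luminescence is read with Steady-Glo.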
IL2 activator: IL-2 activation | IL-2 activation reporter assay, cell-based qHTS; stimulated with anti-CD3/CD4/CD28 beads; in transgenic mouse T cells | activation, % (series mostly up to about 46 µM) | 360,000 compounds, 0.065% hits; in the data active = activation above about 50%; inconclusive = mostly about 30% to 49%
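Screening format: compound pinned onto unstimulated transgenic mouse T cells, 60 min incubation, then anti-CD3/anti-CD4/anti-CD28 bead stimulation for 18 hours at 37 degrees C, followed by EGFP and DsRed detection.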
Large screens that a line does not name were inactive; ! = not confirmed by another sample. Unless noted, calls come from the whole dose curve; as a rule, active = well fitted curve in the direction sought with a large enough effect; inconclusive = small, poorly fitted or top-dose-only effect, or another doubt; inactive = no such curve, though single readings can be large; an effect the other way counts as inactive or inconclusive.

CCOC(=O)/C(=C\c1ccc(N2CCC(c3ccccc3)=N2)cc1)C(C)=O	none
CCN(CC)CCC(c1cc(OC)c(OC)c(OC)c1)c1c(OC)cc(OC)c2c1OC(=O)CC2c1ccc(N(C)C)cc1 (configuration not stated)	none (no result: Nrf2 ARE act, IL2 activator)
Cc1ccc(C(=O)Nc2sc3c(c2C(=O)O)CCCC3)o1	A549 viability inconclusive, Nrf2 inh inconclusive
CC1=Nc2cc(C(=O)NCCCOC(C)C)ccc2Sc2ccc(C)cc21	Nrf2 inh 23µM
CCN1CCc2c(sc(-n3cccc3)c2C(C)NC(=O)Nc2cc(Cl)c(OC)cc2OC)C1 (configuration not stated)	Nrf2 inh inconclusive (no result: IL2 activator)
CCOC(=O)N1CCN(C(=O)c2ccc(Oc3ccc([N+](=O)[O-])cc3)cc2)CC1	Nrf2 inh 26µM
COc1ccc(/C=C2\CC/C(=C\c3ccc(OC)c(OC)c3)C2=O)cc1OC	none
CC1(C)O[C@@H]2C[C@H]3[C@@H]4CCC5=CC(=O)C=C[C@]5(C)[C@@]4(F)[C@@H](O)C[C@]3(C)[C@]2(C(=O)CO)O1	Nrf2 inh 0.0041µM
Cc1ccc(S(=O)(=O)Nc2cc(S(=O)(=O)c3ccc(C)cc3)c(O)c3cccnc23)cc1	none (no result: Nrf2 ARE act, IL2 activator)
Nc1c(C(=O)NCc2ccc3c(c2)OCO3)c2nc3ccccc3nc2n1CCCN1CCOCC1	none
COc1ccc(CNc2ncnc3sccc23)cc1	Nrf2 inh 10µM
COc1cc(F)c(S(=O)(=O)N2CCN(S(=O)(=O)c3ccco3)CC2)c(F)c1	none (no result: Nrf2 ARE act, IL2 activator)
C=CC(=O)Nc1ccc(N(C)c2ccnc(Nc3ccc(N4CCN(C)CC4)cc3)n2)cc1	A549 viability 7.3µM
COc1ccc(OC)c(N/C(C)=C/C(=O)c2ccncc2)c1	none
CS(=O)(=O)c1ccc(C(=O)Nc2cc(S(C)(=O)=O)ccc2Cl)cc1	none
CC(=NNC(=S)N1CCN(c2ccccn2)CC1)c1nccs1	Nrf2 inh 13µM
O=C(/C=C/c1cccs1)c1cc(Cl)ccc1O	Nrf2 ARE act 14µM
CC(OC(=O)c1ccccc1Nc1ccc(SC(F)F)cc1)C(N)=O (configuration not stated)	Nrf2 inh 26µM
Oc1ccc(CN2CCc3ccccc3C2)c2cccnc12	Nrf2 inh 5.8µM (no result: A549 viability)
N#Cc1c(NC(=O)CSc2nc(N)cc(=O)[nH]2)sc2c1CCCC2	Nrf2 inh 15µM
COc1ccc(CN2CC(=O)N(c3ccc(C)cc3C)C2=S)cc1OC	Nrf2 inh 13µM
COCC(C)N1C(=O)Cc2c1nc(N)c1c(N)nc(N3CCN(c4ccccc4F)CC3)c(C#N)c21 (configuration not stated)	Nrf2 inh 11.6µM
COc1ccc(C(=O)CC2OC(=O)c3ccccc32)cc1OC (configuration not stated)	Nrf2 ARE act inconclusive
CCOC(=O)N1CCN(C(=O)c2ccc(CSc3ccc(Cl)cc3)cc2)CC1	Nrf2 inh 18µM
COc1cccc(C(=O)/C=C/c2ccc(OCC#N)c(OC)c2)c1	Nrf2 inh inconclusive, Nrf2 ARE act inconclusive
CCc1nc(N2CCN(C(C)=O)CC2)c2c3c(sc2n1)CC(C(C)(C)C)CC3 (configuration not stated)	Nrf2 inh 18.4µM
COC(=O)c1ccc(C(=O)NC(=S)Nc2nc3c(s2)CCCC3)cc1	none
COc1ccc(-n2c(C)nc3c(cnn3-c3ccc(Cl)cc3)c2=O)cc1	Nrf2 inh inconclusive
Oc1ccc(Cl)cc1C1C=C(c2ccc3c(c2)OCO3)NC(c2cc(Br)ccc2F)N1 (configuration not stated)	none (no result: Nrf2 ARE act, IL2 activator)
O=C(CCCSc1ccc(Cl)cc1)Nc1ccccc1O	Nrf2 ARE act 14µM
N#Cc1ccc(NC(=O)c2ccc3c(c2)nnn3C2CCCC2)cc1	Nrf2 inh inconclusive (no result: IL2 activator)
Cc1nc(-c2ccccc2)sc1-c1nc(-c2cccnc2)ncc1S(=O)(=O)c1ccccc1	A549 viability inconclusive, Nrf2 inh 23µM
COc1ccc2c(c1)[nH]c1c(N3CCSCC3)ncnc12	A549 viability inconclusive, Nrf2 inh 21µM
O=C(O)c1ccc(C2Nc3ccccc3-c3nnc(SCc4ccc(Cl)cc4)nc3O2)cc1 (configuration not stated)	none (no result: IL2 activator)
Clc1ccc(-c2csc(N/N=C/c3ccco3)n2)cc1	A549 viability inconclusive, Nrf2 inh inconclusive, Nrf2 ARE act 8.9µM
FC(F)(F)c1cc(-c2ccccc2)nc(N2CCCCC2)n1	none (no result: Nrf2 inh)
CCC(CC)c1nnc(NC(=O)c2cccc(S(=O)(=O)N3CCc4ccccc43)c2)s1	Nrf2 inh 21µM
CCN(C(=O)CSc1cc(C)c2ccc(OC)cc2n1)C1CCS(=O)(=O)C1 (configuration not stated)	none
COc1cc(/C=C/c2ccc3cccc(OC)c3n2)c(OC(C)=O)c([N+](=O)[O-])c1	A549 viability 9.2µM, Nrf2 inh 25.9µM
CCOC(=O)N1CCC2(CC1)OC(=O)C(C)=C2C(=O)NCc1cccc(F)c1	Nrf2 inh inconclusive (no result: IL2 activator)
CSc1ccc(CN2CCN(Cc3ccc([N+](=O)[O-])cc3)CC2)cc1	Nrf2 inh 8.2µM
CCC1CN(C(=O)NCc2ccc(C)cc2)c2cc(C)ccc2O1 (configuration not stated)	A549 viability inconclusive, Nrf2 inh 20.6µM!
CCCOc1ccc(C(=O)NNC(=S)NC(=O)c2cc(-c3ccc(Cl)cc3)nc3ccccc23)cc1	Nrf2 inh 4.61µM
COc1ccc(Br)cc1Cn1nnc(C(=O)Nc2ccc(C)cc2C)c1N	Nrf2 inh 16µM (no result: IL2 activator)
O=S(=O)(c1ccccc1)N1CCN(CC(O)COc2ccc3c(c2)CCC3)CC1 (configuration not stated)	Nrf2 inh 16µM
COc1ccc(OC)c(NC(=O)Cc2c(C(=O)O)n(C)c3ccc(C)cc23)c1	none (no result: IL2 activator)
O=C1C2C3CCCC3=C3CCCC3C2C(=O)N1c1ccccc1Cl (configuration not stated)	none (no result: Nrf2 ARE act, IL2 activator)
Cc1cccc(OCC(=O)Nc2c(C(=O)N3CCN(c4ccccc4F)CC3)oc3ccccc23)c1	A549 viability inconclusive, Nrf2 inh 18µM (no result: IL2 activator)
O=S(=O)(c1ccccc1)c1cnc(-c2cccnc2)nc1-c1ccccc1	none
Cc1ccc(C)c(NS(=O)(=O)c2cc3c(cc2Cl)NC(=O)CO3)c1	A549 viability inconclusive, Nrf2 inh 23µM (no result: IL2 activator)
Cc1c(C(C)C)c(=O)n(-c2ccc(S(=O)(=O)NC3CC3)cc2)n1C	Nrf2 inh inconclusive
O=C(c1ccc2c(=O)n(CCc3ccccc3)c(=O)[nH]c2c1)N1CCN(c2ccc(Cl)cc2)CC1	Nrf2 inh inconclusive (no result: IL2 activator)
COc1cccc(C2c3c(ncn(-c4ccncc4)c3=N)Oc3ccc4ccccc4c32)c1 (configuration not stated)	none (no result: Nrf2 ARE act, IL2 activator)
COc1cc(S(=O)(=O)NCCOC23CC4CC(CC(C4)C2)C3)c(OC)cc1Cl	Nrf2 inh 20.6µM
O=C(O)CCc1nc(-c2ccccc2)no1	none
Cc1ccsc1/C=C/c1ccc2cccc(O)c2n1	A549 viability inconclusive, Nrf2 ARE act inconclusive
